# Laboratory results published in paper PMC9838217, “Structure of SALL4 zinc finger domain reveals link between AT-rich DNA binding and Okihiro syndrome”.
# Changes are numbered by the printed parent chain.
# How the values were obtained:
# Test in all cases: HT-SELEX; high values mean tight binding
# Conditions in all cases: protein: recombinant; vector His6-GST; dsDNA, one strand shown
# [1] = target: T1, SALL4 ZFC4 WT (HT-SELEX) (Mus musculus, UniProt Q8BX22 870-940)
# T1 sequence: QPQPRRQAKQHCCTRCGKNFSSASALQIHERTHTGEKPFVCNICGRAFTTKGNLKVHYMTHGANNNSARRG
# Summary of the method: (§1)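 Recombinant mouse SALL4 zinc finger cluster 4 (residues 870–940, 1 µg), purified, was mixed with library DNA (1.5 µg in the first cycle, 200 ng thereafter) in 100 µl of buffer containing 10 mM Tris–HCl pH 7.5, 50 mM NaCl, poly(dI-dC) and DTT, and left for 10 min at room temperature. Complexes were captured on Ni2+ beads, washed, amplified by PCR and reselected for up to 6 cycles in triplicate, after which MiSeq sequencing and a 6-mer scan followed. Binding signal is the read fraction of each canonical k-mer, given as fold change relative to the starting random library.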
# [2] = target: T2, SALL4 ZFC4 R900W (HT-SELEX) (Mus musculus, UniProt Q8BX22 870-940, R900W)
# T2 sequence: T1 sequence with R31W
# Summary of the method: as §1
# [3] = target: T3, SALL4 ZFC4 G921D (HT-SELEX) (Mus musculus, UniProt Q8BX22 870-940, G921D)
# T3 sequence: T1 sequence with G52D
# Summary of the method: as §1
Sequence,binding signal [1],binding signal [2],binding signal [3]
ACGGTC,0.362 ± 0.0473 fold-change vs cycle 0,0.432 ± 0.0371 fold-change vs cycle 0,0.553 ± 0.067 fold-change vs cycle 0
CATCCG,0.395 ± 0.00447 fold-change vs cycle 0,0.448 ± 0.0185 fold-change vs cycle 0,0.567 ± 0.0534 fold-change vs cycle 0
CAGACC,0.367 ± 0.0114 fold-change vs cycle 0,0.461 ± 0.0322 fold-change vs cycle 0,0.553 ± 0.0477 fold-change vs cycle 0
GGAGGA,0.577 ± 0.0578 fold-change vs cycle 0,0.669 ± 0.0435 fold-change vs cycle 0,0.733 ± 0.0247 fold-change vs cycle 0
ATTTCA,2.56 ± 0.117 fold-change vs cycle 0,1.87 ± 0.0758 fold-change vs cycle 0,1.7 ± 0.117 fold-change vs cycle 0
AGATCC,0.821 ± 0.0254 fold-change vs cycle 0,0.949 ± 0.0348 fold-change vs cycle 0,1.045 ± 0.00383 fold-change vs cycle 0
CAGCTA,0.637 ± 0.0596 fold-change vs cycle 0,0.727 ± 0.0267 fold-change vs cycle 0,0.82 ± 0.0545 fold-change vs cycle 0
CCATCC,0.48 ± 0.0325 fold-change vs cycle 0,0.541 ± 0.0313 fold-change vs cycle 0,0.633 ± 0.0281 fold-change vs cycle 0
AATAAC,2.58 ± 0.181 fold-change vs cycle 0,2.03 ± 0.114 fold-change vs cycle 0,1.79 ± 0.168 fold-change vs cycle 0
ACCGTG,0.361 ± 0.00928 fold-change vs cycle 0,0.456 ± 0.013 fold-change vs cycle 0,0.547 ± 0.0682 fold-change vs cycle 0
ACTATC,1.35 ± 0.0436 fold-change vs cycle 0,1.45 ± 0.0712 fold-change vs cycle 0,1.39 ± 0.1 fold-change vs cycle 0
CAACAC,0.658 ± 0.0239 fold-change vs cycle 0,0.8 ± 0.0226 fold-change vs cycle 0,0.849 ± 0.0276 fold-change vs cycle 0
GTACAA,1.14 ± 0.0399 fold-change vs cycle 0,1.26 ± 0.0443 fold-change vs cycle 0,1.22 ± 0.0489 fold-change vs cycle 0
AATAAT,4.57 ± 0.438 fold-change vs cycle 0,2.66 ± 0.189 fold-change vs cycle 0,2.27 ± 0.265 fold-change vs cycle 0
CTGACA,0.738 ± 0.0153 fold-change vs cycle 0,0.843 ± 0.0362 fold-change vs cycle 0,0.914 ± 0.0368 fold-change vs cycle 0
CTGCAG,0.318 ± 0.0345 fold-change vs cycle 0,0.373 ± 0.0324 fold-change vs cycle 0,0.467 ± 0.0711 fold-change vs cycle 0
TCTACA,1.24 ± 0.0179 fold-change vs cycle 0,1.33 ± 0.0358 fold-change vs cycle 0,1.29 ± 0.0644 fold-change vs cycle 0
ATAACA,2.52 ± 0.194 fold-change vs cycle 0,2.06 ± 0.122 fold-change vs cycle 0,1.83 ± 0.192 fold-change vs cycle 0
AGTATA,2.16 ± 0.0916 fold-change vs cycle 0,2.13 ± 0.148 fold-change vs cycle 0,1.85 ± 0.204 fold-change vs cycle 0
GTTATA,2.5 ± 0.231 fold-change vs cycle 0,2.05 ± 0.15 fold-change vs cycle 0,1.78 ± 0.179 fold-change vs cycle 0

Sequence,binding signal [1],binding signal [2],binding signal [3]
GCACAA,0.447 ± 0.00967 fold-change vs cycle 0,0.507 ± 0.00524 fold-change vs cycle 0,0.634 ± 0.0509 fold-change vs cycle 0
AGGACG,0.361 ± 0.014 fold-change vs cycle 0,0.462 ± 0.00636 fold-change vs cycle 0,0.558 ± 0.0296 fold-change vs cycle 0
GTCCTA,0.764 ± 0.0287 fold-change vs cycle 0,0.905 ± 0.0413 fold-change vs cycle 0,0.9363 ± 0.00722 fold-change vs cycle 0
AAGCCT,0.633 ± 0.0294 fold-change vs cycle 0,0.72 ± 0.0269 fold-change vs cycle 0,0.848 ± 0.0353 fold-change vs cycle 0
TATACA,2.08 ± 0.107 fold-change vs cycle 0,1.99 ± 0.114 fold-change vs cycle 0,1.77 ± 0.145 fold-change vs cycle 0
ATGCAT,1.33 ± 0.0832 fold-change vs cycle 0,1.27 ± 0.0798 fold-change vs cycle 0,1.26 ± 0.0876 fold-change vs cycle 0
AACCAG,0.772 ± 0.0439 fold-change vs cycle 0,0.91 ± 0.0252 fold-change vs cycle 0,0.941 ± 0.0329 fold-change vs cycle 0
CCTTAG,0.925 ± 0.0277 fold-change vs cycle 0,1.06 ± 0.0431 fold-change vs cycle 0,1.04 ± 0.0492 fold-change vs cycle 0
TCTGCA,0.609 ± 0.0257 fold-change vs cycle 0,0.678 ± 0.019 fold-change vs cycle 0,0.747 ± 0.0393 fold-change vs cycle 0
GAATAC,1.29 ± 0.026 fold-change vs cycle 0,1.41 ± 0.0467 fold-change vs cycle 0,1.34 ± 0.07 fold-change vs cycle 0
TAGGGA,0.931 ± 0.0124 fold-change vs cycle 0,0.998 ± 0.0215 fold-change vs cycle 0,1.02 ± 0.0328 fold-change vs cycle 0
AGTAGA,1.33 ± 0.0604 fold-change vs cycle 0,1.54 ± 0.0844 fold-change vs cycle 0,1.41 ± 0.124 fold-change vs cycle 0
AATTGA,1.92 ± 0.0967 fold-change vs cycle 0,1.88 ± 0.0991 fold-change vs cycle 0,1.75 ± 0.142 fold-change vs cycle 0
CATAAG,1.63 ± 0.0634 fold-change vs cycle 0,1.59 ± 0.055 fold-change vs cycle 0,1.45 ± 0.0676 fold-change vs cycle 0
AGCCAT,0.592 ± 0.0288 fold-change vs cycle 0,0.664 ± 0.00758 fold-change vs cycle 0,0.778 ± 0.0611 fold-change vs cycle 0
AGGCTC,0.313 ± 0.0334 fold-change vs cycle 0,0.399 ± 0.014 fold-change vs cycle 0,0.546 ± 0.0493 fold-change vs cycle 0
GGTGAC,0.454 ± 0.0238 fold-change vs cycle 0,0.526 ± 0.0318 fold-change vs cycle 0,0.642 ± 0.0609 fold-change vs cycle 0
CAGAGG,0.463 ± 0.0456 fold-change vs cycle 0,0.548 ± 0.0393 fold-change vs cycle 0,0.65 ± 0.0673 fold-change vs cycle 0
ACGTGA,0.774 ± 0.0226 fold-change vs cycle 0,0.876 ± 0.021 fold-change vs cycle 0,0.931 ± 0.0233 fold-change vs cycle 0
AGTCCG,0.333 ± 0.0345 fold-change vs cycle 0,0.404 ± 0.0391 fold-change vs cycle 0,0.533 ± 0.0458 fold-change vs cycle 0

Sequence,binding signal [1],binding signal [2],binding signal [3]
AGACAG,0.803 ± 0.00959 fold-change vs cycle 0,0.914 ± 0.0204 fold-change vs cycle 0,0.943 ± 0.0351 fold-change vs cycle 0
TCTTAA,2.07 ± 0.0682 fold-change vs cycle 0,2.14 ± 0.15 fold-change vs cycle 0,1.86 ± 0.222 fold-change vs cycle 0
CAGCTG,0.312 ± 0.0432 fold-change vs cycle 0,0.397 ± 0.0183 fold-change vs cycle 0,0.499 ± 0.0395 fold-change vs cycle 0
ATGTGC,0.53 ± 0.0281 fold-change vs cycle 0,0.588 ± 0.00704 fold-change vs cycle 0,0.719 ± 0.0265 fold-change vs cycle 0
CATTGC,0.645 ± 0.0305 fold-change vs cycle 0,0.712 ± 0.0136 fold-change vs cycle 0,0.825 ± 0.0379 fold-change vs cycle 0
AAGCTC,0.631 ± 0.0495 fold-change vs cycle 0,0.76 ± 0.0539 fold-change vs cycle 0,0.866 ± 0.0327 fold-change vs cycle 0
CGGATA,0.674 ± 0.0155 fold-change vs cycle 0,0.747 ± 0.0235 fold-change vs cycle 0,0.823 ± 0.043 fold-change vs cycle 0
TGGCAA,0.479 ± 0.0154 fold-change vs cycle 0,0.535 ± 0.0186 fold-change vs cycle 0,0.673 ± 0.0414 fold-change vs cycle 0
GGGATA,0.88 ± 0.0566 fold-change vs cycle 0,0.967 ± 0.0568 fold-change vs cycle 0,0.94 ± 0.0469 fold-change vs cycle 0
TCAGCA,0.676 ± 0.0405 fold-change vs cycle 0,0.74 ± 0.0606 fold-change vs cycle 0,0.841 ± 0.0603 fold-change vs cycle 0
CTGTAC,0.751 ± 0.0338 fold-change vs cycle 0,0.874 ± 0.0496 fold-change vs cycle 0,0.911 ± 0.0674 fold-change vs cycle 0
AATTGG,1.07 ± 0.0351 fold-change vs cycle 0,1.15 ± 0.0596 fold-change vs cycle 0,1.19 ± 0.036 fold-change vs cycle 0
GAAGGC,0.304 ± 0.0244 fold-change vs cycle 0,0.39 ± 0.0131 fold-change vs cycle 0,0.522 ± 0.0691 fold-change vs cycle 0
ATTTCG,1.02 ± 0.0756 fold-change vs cycle 0,0.985 ± 0.0219 fold-change vs cycle 0,1.06 ± 0.0262 fold-change vs cycle 0
AATGCC,0.502 ± 0.015 fold-change vs cycle 0,0.5601 ± 0.00429 fold-change vs cycle 0,0.704 ± 0.0636 fold-change vs cycle 0
GTGTGA,0.748 ± 0.0198 fold-change vs cycle 0,0.881 ± 0.0312 fold-change vs cycle 0,0.9 ± 0.0278 fold-change vs cycle 0
TAGACA,1.18 ± 0.0561 fold-change vs cycle 0,1.3 ± 0.0829 fold-change vs cycle 0,1.28 ± 0.0805 fold-change vs cycle 0
ACGTCA,0.686 ± 0.00954 fold-change vs cycle 0,0.776 ± 0.0221 fold-change vs cycle 0,0.847 ± 0.0153 fold-change vs cycle 0
GAAGAA,1.38 ± 0.0779 fold-change vs cycle 0,1.56 ± 0.142 fold-change vs cycle 0,1.41 ± 0.156 fold-change vs cycle 0
AGGTTC,0.828 ± 0.0497 fold-change vs cycle 0,0.972 ± 0.0561 fold-change vs cycle 0,1.02 ± 0.0282 fold-change vs cycle 0
